In test [1] the target is Paired box protein Pax-6 (Homo sapiens) (UniProt P26367). As to the kind of experiment: ATG_Pax6_CIS: Attagene CIS-FACTORIAL HepG2 Assay for human Paired Box 6 (PAX6) (AID 2282956). Particulars: HepG2 CIS-FACTORIAL PAX6 reporter transcription, RNA readout; actives raise or lower the signal. The gist of the method: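 Transient MRTU transfection of HepG2 → compound exposure 24 h → TriZol RNA, oligo(dT) RT → PCR, 6-FAM primer extension, HpaI cut → capillary electrophoresis; activity fitted both directions against DMSO.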

Test [2] in a line: ATG_PXRE_CIS: Attagene CIS-FACTORIAL HepG2 Assay for human Pregnane X Receptor Element (PXRE) (AID 2282957). Particulars: HepG2 Attagene CIS-FACTORIAL PXRE reporter, mRNA; actives raise or lower the signal. Summed up: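 Transfect HepG2 with MRTUs (cis promoter elements); dose chemical, incubate 24 h; isolate RNA, RT with oligo(dT), PCR, 6-FAM label, HpaI cut, CE. Gain/loss fit vs DMSO.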

Test [3] in a line: ATG_RORE_CIS: Attagene CIS-FACTORIAL HepG2 Assay for human RAR-related Orphan Receptor Element (RORE) (AID 2282959). Particulars: HepG2 Attagene cis-factorial RORE reporter, mRNA; actives raise or lower the signal. The gist of the method:
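Cells were HepG2 carrying transfected cis-regulated reporter constructs, dosed for 24 hours. Total RNA was reverse-transcribed and reporter cDNA amplified, fluorescently labeled and sized by capillary electrophoresis. Activity was fitted bidirectionally relative to DMSO.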

The nature of test [4]: ATG_Sox_CIS: Attagene CIS-FACTORIAL HepG2 Assay for human SRY-box transcription factor (SOX) (AID 2282960). The note with it: HepG2 Attagene cis-factorial SOX reporter, mRNA; actives raise or lower the signal. Summed up: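 Transient MRTU transfection of HepG2; 24 h compound incubation; TriZol RNA, oligo(dT) RT, PCR, 6-FAM primer extension, HpaI cut, CE. Bidirectional fit, DMSO = baseline.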

The target in test [5] is Transcription factor Sp1 (Homo sapiens) (UniProt P08047). Put plainly: ATG_Sp1_CIS: Attagene CIS-FACTORIAL HepG2 Assay for human Specificity Protein 1 (Sp1) (AID 2282961). Particulars: HepG2 Sp1 cis-reporter transcription, actives raise or lower the signal. Summed up:
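Endogenous Sp1 activity was gauged in human liver HepG2 cells bearing transfected reporter units under a cis-regulating promoter. After 24 h dosing, reporter mRNA was quantified by RT-PCR with capillary electrophoresis, and activity fitted bidirectionally versus DMSO.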

The nature of test [6]: ATG_SREBP_CIS: Attagene CIS-FACTORIAL HepG2 Assay for human Sterol Regulatory Element Binding (SREBP) (AID 2282962). Particulars: HepG2 Attagene cis-factorial SREBP reporter, mRNA; actives raise or lower the signal. Summed up: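 Transfected HepG2 (cis-regulated reporter library, endogenous TFs) → compound 24 h → total RNA → oligo(dT) RT → reporter-specific PCR → FAM primer extension, HpaI cut → CE fluorescence. Fit bidirectional vs DMSO.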

The nature of test [7]: ATG_TA_CIS: Attagene CIS-FACTORIAL HepG2 Assay for human TA Basal Promoter (AID 2282964). Particulars: HepG2 Attagene CIS-factorial TA basal promoter reporter; actives raise or lower the signal. The gist of the method: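 Fluorescence from labelled RT-PCR reporter fragments, separated by capillary electrophoresis, gives the signal. Cells: HepG2 transiently carrying multiple reporter units, 24 h chemical dosing. Gain or loss relative to DMSO.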

Test [8] can be described thus: ATG_TCF_b_cat_CIS: Attagene CIS-FACTORIAL HepG2 Assay for human T-Cell-Factor with beta-catenin (TCF/b-cat) (AID 2282965). Particulars: HepG2 TCF/beta-catenin cis-reporter transcription, actives raise or lower the signal. Summed up:
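Measured: reporter mRNA in HepG2 transiently transfected with cis-promoter reporter units, 24 h after chemical addition. Fitting was bidirectional, DMSO as negative control.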

Test [9] concerns the target Signal transducer and activator of transcription 3 (Homo sapiens) (UniProt P40763). Put plainly: ATG_STAT3_CIS: Attagene CIS-FACTORIAL HepG2 Assay for human Signal Transducer and Activator of Transcription 3 (STAT3) (AID 2282963). Particulars: HepG2, Attagene cis-factorial STAT3 reporter transcription; actives raise or lower the signal. Summed up:
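Endogenous STAT3-responsive cis-element activity was read in transiently transfected HepG2 cells after 24 h treatment. Reporter transcripts were quantified via RT-PCR and capillary electrophoresis, with DMSO as negative control and bidirectional curve fitting.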

Each structure is given as a SMILES string. Calls of active or inactive are those of the source. How the source made its calls: active means hit-call score of the fitted dose curve at least 0.9, where 1 is the maximum; inactive means score below 0.9.

One may read the AC50 as the concentration at which the activity in the assay is half-maximal.

Chain of Transcription factor Sp1 (Homo sapiens) (P08047 whole entry, looked up): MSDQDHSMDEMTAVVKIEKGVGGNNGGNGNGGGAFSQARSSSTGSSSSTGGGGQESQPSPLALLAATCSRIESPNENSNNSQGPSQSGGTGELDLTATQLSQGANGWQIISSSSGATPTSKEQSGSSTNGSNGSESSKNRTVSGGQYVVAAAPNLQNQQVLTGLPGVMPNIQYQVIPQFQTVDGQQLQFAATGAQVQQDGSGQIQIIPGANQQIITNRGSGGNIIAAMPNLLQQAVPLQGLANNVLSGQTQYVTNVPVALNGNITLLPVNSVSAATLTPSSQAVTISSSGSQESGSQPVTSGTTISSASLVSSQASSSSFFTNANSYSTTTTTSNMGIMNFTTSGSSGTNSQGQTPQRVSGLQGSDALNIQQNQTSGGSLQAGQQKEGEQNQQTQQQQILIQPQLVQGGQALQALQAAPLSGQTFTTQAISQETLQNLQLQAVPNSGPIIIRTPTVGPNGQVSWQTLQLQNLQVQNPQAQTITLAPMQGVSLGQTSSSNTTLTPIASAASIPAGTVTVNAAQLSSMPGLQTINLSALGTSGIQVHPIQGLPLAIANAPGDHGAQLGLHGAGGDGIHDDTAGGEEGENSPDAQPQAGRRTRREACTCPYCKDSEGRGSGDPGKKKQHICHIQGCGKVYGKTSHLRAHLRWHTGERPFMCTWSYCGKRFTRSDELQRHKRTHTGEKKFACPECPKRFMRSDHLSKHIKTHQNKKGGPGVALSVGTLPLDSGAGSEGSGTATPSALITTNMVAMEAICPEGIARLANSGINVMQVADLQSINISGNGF
Chain of Signal transducer and activator of transcription 3 (Homo sapiens) (P40763 whole entry, looked up): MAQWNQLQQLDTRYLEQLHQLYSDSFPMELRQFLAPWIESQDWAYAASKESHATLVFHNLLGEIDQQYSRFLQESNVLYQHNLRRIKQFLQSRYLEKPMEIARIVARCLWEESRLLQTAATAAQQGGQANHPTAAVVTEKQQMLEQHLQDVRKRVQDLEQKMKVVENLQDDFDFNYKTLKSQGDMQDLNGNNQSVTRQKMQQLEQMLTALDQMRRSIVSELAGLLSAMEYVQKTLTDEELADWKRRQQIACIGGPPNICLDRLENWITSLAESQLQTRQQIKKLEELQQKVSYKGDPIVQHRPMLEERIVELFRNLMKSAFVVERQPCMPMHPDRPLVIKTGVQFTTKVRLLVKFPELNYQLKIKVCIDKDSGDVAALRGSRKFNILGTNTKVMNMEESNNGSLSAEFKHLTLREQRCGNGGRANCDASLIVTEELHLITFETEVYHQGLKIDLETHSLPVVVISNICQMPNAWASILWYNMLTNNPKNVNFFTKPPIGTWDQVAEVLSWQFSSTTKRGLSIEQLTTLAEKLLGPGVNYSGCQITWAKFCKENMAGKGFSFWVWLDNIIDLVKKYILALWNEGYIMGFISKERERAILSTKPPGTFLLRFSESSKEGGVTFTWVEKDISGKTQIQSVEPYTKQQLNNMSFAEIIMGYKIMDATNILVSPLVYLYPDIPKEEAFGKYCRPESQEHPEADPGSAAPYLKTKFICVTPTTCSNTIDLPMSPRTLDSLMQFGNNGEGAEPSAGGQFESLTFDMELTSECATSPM
Chain of Paired box protein Pax-6 (Homo sapiens) (P26367 whole entry, looked up): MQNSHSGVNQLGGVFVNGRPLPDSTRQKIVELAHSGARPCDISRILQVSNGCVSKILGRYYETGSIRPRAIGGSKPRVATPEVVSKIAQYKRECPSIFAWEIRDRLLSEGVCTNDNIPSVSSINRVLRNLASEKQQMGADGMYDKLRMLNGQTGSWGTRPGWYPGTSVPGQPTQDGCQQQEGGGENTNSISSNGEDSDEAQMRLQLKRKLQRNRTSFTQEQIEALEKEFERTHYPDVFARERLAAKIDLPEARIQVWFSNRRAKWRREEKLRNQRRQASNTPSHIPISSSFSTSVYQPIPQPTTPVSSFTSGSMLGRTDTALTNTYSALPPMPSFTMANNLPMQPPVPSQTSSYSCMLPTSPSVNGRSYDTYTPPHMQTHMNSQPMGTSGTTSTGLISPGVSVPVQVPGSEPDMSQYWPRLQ

In the case of `CC(=O)Nc1ccc(CC(=O)O)cc1`, the compound was called inactive in test [1], in test [2], in test [3], in test [4], in test [5] and in [6]. The result in test [7] and in test [8] was inactive.

In the case of `CCCCCCCCCCCCCC(=O)O`, the result in test [1], in test [2], in [4], in [5], in test [9] and in [7] was inactive. Further, the call in test [8] was inactive. Further, the AC50 in test [6] was 54.9 µM (active).

As to `OC1OC[C@@H](O)[C@H](O)[C@H]1O` (stereo not given in full), the compound was classed as inactive in test [1], in test [2], in test [3], in test [4], in test [6] and in test [9]. The call in test [7] and in test [8] was inactive.

As for `O=S(=O)(O)c1ccc(O)c2ncccc12`, the result in test [1], in [2], in [4], in test [5], in test [6] and in test [9] was inactive. In addition, the outcome in test [7] and in test [8] was inactive.

Regarding `OCC(CO)(CO)COCC(CO)(CO)CO`, the call in [1], in test [2], in test [4], in test [5], in [6] and in test [9] was inactive. Also, the compound was called inactive in test [7] and in test [8].

For `C=C[Si](OCC)(OCC)OCC`, the outcome in test [1], in [3], in [4], in [5], in test [6] and in test [7] was inactive. For the same compound, in [8], the outcome was inactive. In test [2], the AC50 is 5.48 µM (active).

Turning to `CC(=O)C=CC1=C(C)CCCC1(C)C`, the outcome in test [1], in test [3], in [4], in test [6], in test [9] and in test [7] was inactive. In [8], the result was inactive. In addition, the AC50 in test [2] is 0.716 µM (active).

As to `CC(C)[C@H]1CC[C@@H](C)CC1=O`, the outcome in [1], in [3], in [4], in test [6], in test [9] and in [7] was inactive. Moreover, the outcome in [8] was inactive. Moreover, in test [2], the AC50 is 61.9 µM (active).

For the compound `Cc1cccc(C)c1C`, the outcome in [1], in [2], in [3], in test [4], in test [5] and in test [6] was inactive. Moreover, the result in test [7] and in [8] was inactive.

For `CC(C)(C)c1cc(CCC(=O)NN)cc(C(C)(C)C)c1O`, the call in test [1], in test [3], in test [4], in [5], in test [6] and in [7] was inactive. In addition, in test [8], the outcome was inactive. Besides, the AC50 in [2] is 10.2 µM (active).

Consider `C=CC(=O)NCOCC(C)C`, for which the compound was classed as inactive in [1], in [4], in test [5], in test [6], in test [9] and in test [7]. Besides, the outcome in test [8] was inactive. In [2], the AC50 is 21 µM (active).

`COC(C)CCO` (stereo not given): the outcome in test [1], in test [4], in test [5], in test [6], in test [9] and in test [7] was inactive. The figures for the AC50 in [2] and in [8] were 26.6 µM (active) and 187 µM (active), respectively.

Turning to `CCCCCC(=O)OCCc1ccccc1`, the result in test [1], in test [2], in test [3], in test [4], in [6] and in [9] was inactive. Besides, the result in test [7] and in test [8] was inactive.

Take `CCOC(=O)c1ccccc1OC`: the result in [1], in test [4], in [5], in test [6], in test [9] and in test [7] was inactive. Besides, the compound was called inactive in [8]. In addition, the AC50 in test [2] is 54 µM (active).

With `CCCCCCCCCCCCCCCC(=O)O`, the outcome in test [1], in test [4], in test [5], in test [6], in test [7] and in test [8] was inactive. Moreover, the AC50 in test [2] was 25.3 µM (active).

As for `Cc1ncc([N+](=O)[O-])n1C`, the compound was called inactive in [1], in test [4], in [5], in test [6], in [9] and in [7]. In addition, the call in [8] was inactive. Moreover, the half-maximal activity concentration (AC50) in [2] is 53.2 µM (active).

Turning to `CCCCCCCCC=O`, the result in test [1], in [2], in test [3], in test [4], in [6] and in test [9] was inactive. For the same compound, the result in test [7] and in test [8] was inactive.
